Reference: PubChem BioAssay (EPA / NIEHS)
Where “and” joins values, the source holds several entries; their conditions need not be identical. Equal entries are not always repeated. A structure can be active in one record and inactive in another. Calls of active or inactive are those of the source. Rule for the calls: active = hit-call score of the fitted dose curve at least 0.9, where 1 is the maximum; inactive = score below 0.9.

Assay: BSK_LPS_SRB: Viability Assessment in the BioMAP Diversity Plus: LPS Assay (AID 2283079);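 note: measured one day after compound addition; fitted in both directions against DMSO so loss or gain of signal counts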
Conditions: primary human HUVEC with PBMC
Method: BSK_LPS is a cell-based, multiplexed-readout assay that uses umbilical vein endothelium and peripheral blood mononuclear cells, a human vascular primary cell co-culture, with measurements taken at 24 hours after chemical dosing in a 96-well plate.BSK_LPS_SRB is an assay component measured in the BSK_LPS assay. It measures 0.1% sulforhodamine related to cell death using Sulforhodamine staining technology.Data from the assay component BSK_LPS_SRB was analyzed into 1 assay endpoint. This assay endpoint, BSK_LPS_SRB, was analyzed with bidirectional fitting relative to DMSO as the negative control and baseline of activity. Using a type of viability reporter, gain or loss-of-signal activity can be used to understand changes in the signaling. Furthermore, this assay endpoint can be referred to as a primary readout, because this assay has produced multiple assay endpoints where this one serves a signaling function. To generalize the intended target to other relatable targets, this assay endpoint is annotated to the cell morphology intended target family, where the subfamily is cell conformation.
The levels of cell surface (or secreted, indicated by the prefix "s") biomarker endpoints were measured by ELISA. Overt cytotoxicity to cells in confluent adherent cultures (all systems other than the BT system) was assessed by measuring total protein levels using sulforhodamine B (SRB) staining in parallel cultures at the time of biomarker measurements, indicated as SRB endpoints. For proliferation assays for adherent cell types, individual cell types are cultured at sub-confluence and relative cell numbers quantified by SRB staining at time points optimized for each system (48 h: 3C and CASM3C systems; 72 h: BT and HDF3CGF systems; 96 h: SAg system). SRB was performed by staining cells with 0.1% SRB after fixation with 10% TCA and reading wells at 560 nm.Viability and proliferation of PBMC (T cells) was quantified by Alamar Blue reduction for the SAg and BT systems. For PBMC viability (referred to as PBMC Cytotoxicity within the assay endpoint names), cells were plated (75,000/well in a 96-well plate) and then chemical samples added for 1 h before addition of activators, SEB and TSST-1 (20 ng/mL final concentration each). Cells were incubated for 90 h. Then, Alamar Blue (20 uL/well) (Invitrogen, Cat DAL1100) was added for 6 h, and the plates were read with a fluorescence microplate reader at 546/580 nm (excitation/emission). For PBMC proliferation, cells were plated and activated as above but incubated for only 16 h prior to addition of Alamar Blue. Plates were read after 6 h.
In the case of `O=C1OC2(c3ccccc31)c1cc(I)c(O)c(I)c1Oc1c2cc(I)c(O)c1I`, the outcome is reported as “inactive”. For `OCCN1CN(CCO)CN(CCO)C1`, the outcome was “inactive”. For `C=COC(=O)C(C)(C)CCCCCC`, the AC50 was 34.6 µM (active). With `O=S(=O)(O)C(F)(F)C(F)(F)C(F)(F)C(F)(F)C(F)(F)C(F)(F)C(F)(F)C(F)(F)C(F)(F)C(F)(F)F` the outcome was “inactive”. In the case of `O=P(O)(O)CCC(F)(F)C(F)(F)C(F)(F)C(F)(F)C(F)(F)C(F)(F)C(F)(F)C(F)(F)F`, the outcome is reported as “inactive” and the AC50 is reported as 35.3 µM (active). With `CCCCCc1ccc(O)cc1` the AC50 was 28.4 µM (active). For `Cc1ccc(N=Nc2c(O)ccc3ccccc23)c(C)c1`, the outcome was “inactive”. With `C[C@]12CC[C@@H]3c4ccc(O)cc4CC[C@H]3[C@@H]1C[C@@H](O)[C@@H]2O` the outcome was “inactive”. In the case of `OCC(CO)(CBr)CBr`, the outcome is reported as “inactive”. In the case of `CC[N+](CC)(CC)Cc1ccccc1`, the outcome is reported as “inactive”. For `Cc1[nH]nc2c1N=C(c1ccccc1Cl)c1cc([N+](=O)[O-])ccc1N2`, the AC50 was 2.08 µM (active). In the case of `CN(C)c1ccc(C(=C2C=CC(=[N+](C)C)C=C2)c2ccccc2)cc1`, the AC50 is reported as 0.149 µM (active). For `Oc1cc2ccccc2cc1O`, the outcome was “inactive”. In the case of `CCCCc1oc2ccccc2c1C(=O)c1cc(I)c(OCCN(CC)CC)c(I)c1`, the AC50 is reported as 19.4 µM (active). In the case of `O=C(O)C(F)(F)OC(F)(F)C(F)(F)OC(F)(F)C(F)(F)OC(F)(F)C(F)(F)C(F)(F)C(F)(F)F`, the AC50 is reported as 54.4 µM (active) and 50.9 µM (active). For `COc1cccc(O)c1`, the outcome was “inactive”. In the case of `C=CC(C)(CCC=C(C)C)OC(C)=O` (stereo not given), the outcome is reported as “inactive”. With `CN(C)CCOC(c1ccccc1)c1ccccc1` the outcome was “inactive”. For `CCCCCCCCCCCCCCCCCC[N+](C)(C)Cc1ccccc1`, the AC50 was 2.66 µM (active). With `Oc1c(Cl)cc(Cl)cc1Sc1cc(Cl)cc(Cl)c1O` the AC50 was 20 µM (active) and 6.67 µM (active). For `CCCCC(CC)C(=O)O` (stereo not given), the outcome was “inactive”. In the case of `O=C(CCCN1CCC(O)(c2ccc(Cl)cc2)CC1)c1ccc(F)cc1`, the outcome is reported as “inactive”. With `N=C(N)c1ccc(OCCCCCOc2ccc(C(=N)N)cc2)cc1` the outcome was “inactive”. In the case of `CC(=O)Nc1ccc(O)cc1`, the outcome is reported as “inactive”. In the case of `C=CC(=C)CC/C=C(\C)CCC=C(C)C`, the outcome is reported as “inactive”. For `OCC(F)(F)C(F)(F)C(F)(F)C(F)(F)C(F)(F)C(F)(F)C(F)(F)C(F)(F)C(F)(F)C(F)(F)C(F)(F)F`, the outcome was “inactive”. For `O=C(c1ccccc1)c1ccccc1`, the outcome was “inactive”. In the case of `Cc1ccc(C(=O)c2ccccc2)cc1`, the outcome is reported as “inactive”. For `Clc1ccc(Nc2nnc(Cc3ccncc3)c3ccccc23)cc1`, the outcome was “inactive”. In the case of `CS(=O)(=O)c1ccc([C@@H](CC2CCCC2)C(=O)Nc2cnccn2)cc1Cl`, the outcome is reported as “inactive”. In the case of `O=C(NCc1ncc(C(F)(F)F)cc1Cl)c1c(Cl)cccc1Cl`, the outcome is reported as “inactive”. In the case of `C=CC(=O)OCCC(F)(F)C(F)(F)C(F)(F)C(F)(F)C(F)(F)C(F)(F)C(F)(F)C(F)(F)F`, the outcome is reported as “inactive”. With `O=C(O)CCC(F)(F)C(F)(F)C(F)(F)C(F)(F)C(F)(F)F` the outcome was “inactive”. With `O=P(O)(O)CCC(F)(F)C(F)(F)C(F)(F)C(F)(F)C(F)(F)C(F)(F)F` the outcome was “inactive”. In the case of `CCC(C)c1ccccc1O` (stereo not given), the outcome is reported as “inactive”. In the case of `COC1=CC(=O)C[C@@H](C)[C@]12Oc1c(Cl)c(OC)cc(OC)c1C2=O`, the outcome is reported as “inactive”. For `COc1cc(OC)nc(NC(=O)NS(=O)(=O)Nc2ccccc2C(=O)N(C)C)n1`, the outcome was “inactive”. For `COCN(COC)c1nc(N(COC)COC)nc(N(COC)COC)n1`, the outcome was “inactive”. In the case of `O=C1c2ccc(O)c(O)c2C(=O)c2c(O)ccc(O)c21`, the outcome is reported as “inactive”.
